Experimental data published in the supplement of paper PMC13380429.

What was measured:
[1] = system: Vero E6 infected with SARS-CoV-2; experiment: morphology score (similarity to uninfected cells); higher = more like uninfected cells; conditions: 24 h
[2] = system: Vero E6 infected with SARS-CoV-2; experiment: SARS-CoV-2 infection rate relative to infected DMSO; higher = more infection, active = 60 or less; conditions: 24 h

SMILES | morphology score [1] | SARS-CoV-2 infection rate [2]
CC1=NN(c2ccccc2)C(=O)C1 [edaravone] (10 µM) | 0.127 | 101% (inactive)
CC(=O)Nc1ccc(S(=O)(=O)c2ccc(NC(C)=O)cc2)cc1 [acedapsone] (10 µM) | 0.233 | 98% (inactive)
Cc1cn([C@H]2C[C@H](N=[N+]=[N-])[C@@H](CO)O2)c(=O)[nH]c1=O [zidovudine] (10 µM) | -0.144 | 108% (inactive)
COc1cc(C2Oc3cc([C@H]4Oc5cc(O)cc(O)c5C(=O)[C@@H]4O)ccc3OC2CO)ccc1O (stereo partly drawn) [silibinin] (10 µM) | 0.0273 | 104% (inactive)
CCN(CC)CC(=O)Nc1c(C)cccc1C [lidocaine] (10 µM) | 0.0603 | 100% (inactive)
COCc1c(-c2ccc(NC(=O)Nc3cc(C(F)(F)F)ccc3F)c(F)c2)c2c(N)ncnn2c1CN1CCOCC1 (0.833333 µM) | 0.227 | 96.5% (inactive)
C[C@@H](c1ncncc1F)[C@](O)(Cn1cncn1)c1ccc(F)cc1F [voriconazole] (10 µM) | 0.0199 | 101% (inactive)
Cc1cnc(C(=O)NCCc2ccc(S(=O)(=O)NC(=O)NC3CCCCC3)cc2)cn1 [glipizide] (10 µM) | 0.218 | 96% (inactive)
COc1ccc(Cc2nccc3cc(OC)c(OC)cc23)cc1OC [papaverine] (10 µM) | 0.169 | 105% (inactive)
CCN(CC)CCOCCOC(=O)C1(c2ccccc2)CCCC1 [carbetapentane] (10 µM) | 0.363 | 83% (inactive)
O=C(/C=C/C=C/c1ccc2c(c1)OCO2)N1CCCCC1 [piperine] (10 µM) | 0.0346 | 97.5% (inactive)
OCCOCCN1CCN(C(c2ccccc2)c2ccc(Cl)cc2)CC1 (stereo not drawn) [hydroxyzine] (10 µM) | 0.0655 | 104% (inactive)
CN1CC(O)C2=C/C(=N/NC(N)=O)C(=O)C=C21 (stereo not drawn) [carbazochrome] (10 µM) | 0.0013 | 113% (inactive)
C=CC1=C(C(=O)O)N2C(=O)[C@@H](NC(=O)/C(=N\O)c3csc(N)n3)[C@H]2SC1 [cefdinir] (10 µM) | -0.118 | 107% (inactive)
CCN1CCN(c2cc3c(cc2F)c(=O)c(C(=O)O)cn3C2CC2)CC1 [enrofloxacin] (10 µM) | 0.0599 | 112% (inactive)
OCc1cc([C@@H](O)CNCCCCCCOCCOCc2c(Cl)cccc2Cl)ccc1O [vilanterol] (10 µM) | 0.0228 | 111% (inactive)
C/C=C(/C(=C/C)c1ccc(O)cc1)c1ccc(O)cc1 [dienestrol] (10 µM) | -0.0419 | 96% (inactive)

SMILES | morphology score [1] | SARS-CoV-2 infection rate [2]
Cc1cc(/C=C/C#N)cc(C)c1Nc1ccnc(Nc2ccc(C#N)cc2)n1 [rilpivirine] (0.833333 µM) | 0.136 | 111% (inactive)
Cc1cccc(C)c1OCC(=O)N[C@@H](Cc1ccccc1)[C@@H](O)C[C@H](Cc1ccccc1)NC(=O)[C@H](C(C)C)N1CCCNC1=O [Lopinavir] (10 µM) | 0.184 | 82% (inactive)
Cc1cccn2c(=O)c(/C=C(\C#N)c3nc4ccccc4s3)c(Oc3ccc(F)cc3)nc12 (10 µM) | 0.0128 | 102% (inactive)
CC[C@H](C)C[C@H](C)CCCCCCCCC(=O)N[C@H]1C[C@@H](O)[C@@H](NCCN)NC(=O)[C@@H]2[C@@H](O)CCN2C(=O)[C@H]([C@H](O)CCN)NC(=O)[C@H]([C@H](O)[C@@H](O)c2ccc(O)cc2)NC(=O)[C@@H]2C[C@@H](O)CN2C(=O)[C@H]([C@@H](C)O)NC1=O [caspofungin] (10 µM) | -0.0128 | 108% (inactive)
CCCCCCCCc1ccc(-c2ccc(C(=O)O)cc2)cc1 (10 µM) | -0.0106 | 96% (inactive)
NS(=O)(=O)C#Cc1ccccc1 [pifithrin-mu] (0.833333 µM) | 0.168 | 92% (inactive)
O=C1CCCC(=O)C1C(=O)c1ccc(C(F)(F)F)cc1[N+](=O)[O-] [nitisinone] (10 µM) | 0.0537 | 110% (inactive)
Oc1cc(Cl)ccc1Oc1ccc(Cl)cc1Cl [triclosan] (10 µM) | 0.237 | 95% (inactive)
COc1cc(CCc2cc(NC(=O)c3ccc(N4CC(C)NC(C)C4)cc3)n[nH]2)cc(OC)c1 (stereo not drawn) (10 µM) | 0.373 | 79.5% (inactive)
CCN(CC)CCCCC1CCN(CC(=O)N2c3ccccc3C(=O)Nc3cccnc32)CC1 (10 µM) | 0.0682 | 108% (inactive)
Cc1ccc(S(=O)(=O)NC2c3ccccc3Oc3ccccc32)cc1 (10 µM) | 0.173 | 95.5% (inactive)
CC(C)(C)c1ccc(S(=O)(=O)/C=C/C#N)cc1 (0.833333 µM) | 0.173 | 89.5% (inactive)
CCCCCCNC(=O)Nc1ccc(S(=O)(=O)Nc2ccc(CCNC[C@H](O)COc3ccc(O)cc3)cc2)cc1 (10 µM) | -0.167 | 112% (inactive)
O=C(O)c1ccc2nc(-c3cc(Cl)cc(Cl)c3)oc2c1 [tafamidis-meglumine] (10 µM) | 0.242 | 90.5% (inactive)
CCC(CC)[C@H](NC(C)=O)[C@@H]1[C@H](O)[C@@H](C(=O)O)C[C@H]1NC(=N)N [peramivir] (10 µM) | 0.00579 | 102% (inactive)
CCn1c2ccccc2c2cc(CNCc3ccccc3OC)ccc21 (10 µM) | 0.26 | 87% (inactive)
NC(=O)c1ccc(I)c([N+](=O)[O-])c1 [iniparib] (10 µM) | 0.0662 | 106% (inactive)
